Values without a mark were called inactive. Active and inactive are the calls of the source.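 Rule for the calls: active = calcium response above 60% of the acetylcholine maximum at human M5, as a positive modulator; inactive = the rest.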
target: Muscarinic acetylcholine receptor M5 (Homo sapiens) (UniProt P08912); experiment: M5 muscarinic receptor positive allosteric modulators, cell-based, single concentration, CHO-K1 hM5, calcium flux (AID 743100); details: CHO-K1 hM5, Fluo-4 calcium flux, ACh EC20, hits give high values; at 10 µM unless noted
Sequence (P08912 whole entry, looked up): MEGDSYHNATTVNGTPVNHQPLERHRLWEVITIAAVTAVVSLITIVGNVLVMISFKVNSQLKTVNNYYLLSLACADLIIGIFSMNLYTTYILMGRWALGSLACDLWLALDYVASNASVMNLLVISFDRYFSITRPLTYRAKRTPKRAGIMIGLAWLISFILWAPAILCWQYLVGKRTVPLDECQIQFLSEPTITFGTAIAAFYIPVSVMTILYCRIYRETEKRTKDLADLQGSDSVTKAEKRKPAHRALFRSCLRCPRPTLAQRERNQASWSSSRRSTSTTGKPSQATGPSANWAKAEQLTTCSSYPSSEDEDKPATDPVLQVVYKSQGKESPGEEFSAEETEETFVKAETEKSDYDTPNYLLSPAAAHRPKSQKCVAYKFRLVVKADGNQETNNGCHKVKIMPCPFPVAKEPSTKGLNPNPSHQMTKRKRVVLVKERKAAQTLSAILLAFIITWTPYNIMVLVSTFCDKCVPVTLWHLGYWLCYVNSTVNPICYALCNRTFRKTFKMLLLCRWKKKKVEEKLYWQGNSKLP

| SMILES | % ACh max response |
| --- | --- |
| CCN(CC1CCN(S(=O)(=O)c2ccc3occc3c2)CC1)C(=O)c1ccccc1 | 10.9% |
| CCN(Cc1ccccc1C(F)(F)F)C(=O)C1(F)CCN(S(=O)(=O)c2ccc3occc3c2)CC1 | 54% |
| CC(=O)N(Cc1ccccc1)CC1CCN(S(=O)(=O)c2ccc3c(c2)OCCO3)CC1 | 7.56% |
| CCOC(=O)C1(Cc2ccccc2)CCN(S(=O)(=O)c2ccc3occc3c2)CC1 | 18.7% |
| CCN(CC1CCN(S(=O)(=O)c2ccc3cn[nH]c3c2)CC1)C(=O)c1ccccc1 | 13.7% |
| CCN(C(=O)C1CCN(S(=O)(=O)c2ccc(-n3cccn3)cc2)CC1)[C@H](C)c1ccccc1 | 97.5% (active) |
| CCN(Cc1ccccc1)C(=O)C1CCN(S(=O)(=O)c2ccc(C(C)(C)C)cc2)CC1 | 59.3% [at 30 µM] |
| CCN(Cc1ccccc1)C(=O)C1CCN(C(=O)c2ccc(OC)cc2)CC1 | 25.5% [at 30 µM] |
| CCN(Cc1ccccc1)C(=O)C1CCN(S(=O)(=O)c2ccccc2OC)CC1 | 28.1% [at 30 µM] |
| CCN(Cc1ccncc1)C(=O)C1CCN(S(=O)(=O)c2ccc3cn[nH]c3c2)CC1 | 22.4% |
| CCN(Cc1ccccc1)C(=O)C1CCN(S(=O)(=O)c2cccc(F)c2)CC1 | 63.2% [at 30 µM] (active) |
| CC(=O)N(Cc1ccccc1)CC1CCN(S(=O)(=O)c2ccc(OC(F)(F)F)cc2)CC1 | 6.72% |
| CCN(Cc1ccccc1)C(=O)C1CCN(S(=O)(=O)CC(C)C)CC1 | 21.3% [at 30 µM] |
| CCN(Cc1ccccc1)C(=O)C1CCN(S(=O)(=O)c2c(C)noc2C)CC1 | 25.9% [at 30 µM] |
| CCN(Cc1ccccc1C)C(=O)C1CCN(S(=O)(=O)c2ccc3cn[nH]c3c2)CC1 | 85.1% (active) |
| CCN(Cc1ccccc1)C(=O)C1CCN(S(=O)(=O)c2ccc(OC)nc2)CC1 | 62.5% [at 30 µM] (active) |
| CCN(Cc1ccccc1)C(=O)C1CCN(S(=O)(=O)c2ccc(C(C)=O)cc2)CC1 | 58.4% [at 30 µM] |

| SMILES | % ACh max response |
| --- | --- |
| CCN(Cc1ccccc1)C(=O)C1CCN(S(=O)(=O)c2ccc3cnn(C)c3c2)CC1 | 62.3% (active) |
| CC1c2ccccc2CCN1C(=O)C1CCN(S(=O)(=O)c2ccc3[nH]ncc3c2)CC1 (stereo not drawn) | 40.4% |
| CCN(Cc1ccccc1)C(=O)C1CCN(S(=O)(=O)c2ccc(OC)cc2)CC1 | 78.4% [at 30 µM] (active) |
| CCN(Cc1ccccc1)C(=O)C1CCN(S(=O)(=O)c2ccc3nn(C)cc3c2)CC1 | 51.4% |
| CCN(Cc1cccc(OC)c1)C(=O)C1CCN(S(=O)(=O)c2ccc3cn[nH]c3c2)CC1 | 74.2% (active) |
| COc1cccc(S(=O)(=O)N2CCC(CN(Cc3ccccc3)C(C)=O)CC2)c1 | 12.7% |
| CCN(Cc1ccccc1)C(=O)C1CCN(S(=O)(=O)c2ccc3c(cnn3C)c2)CC1 | 63.3% (active) |
| CN(C)C(=O)C1(Cc2ccccc2)CCN(S(=O)(=O)c2ccc3occc3c2)CC1 | 8.49% |
| CCN(Cc1ccccc1F)C(=O)C1CCN(S(=O)(=O)c2ccc3cn[nH]c3c2)CC1 | 69.8% (active) |
| CCN(Cc1ccc(SC)cc1)C(=O)C1CCN(S(=O)(=O)c2ccc3cn[nH]c3c2)CC1 | 14% |
| CCN(Cc1ccccc1OC)C(=O)C1CCN(S(=O)(=O)c2ccc3cn[nH]c3c2)CC1 | 84.5% (active) |
| CCN(Cc1ccccc1C(F)(F)F)C(=O)C1(F)CCN(S(=O)(=O)c2ccc3[nH]ncc3c2)CC1 | 75.9% (active) |
| CCN(Cc1ccccc1)C(=O)C1CCN(S(=O)(=O)c2ccc(N3CCOCC3)nc2)CC1 | 70% [at 30 µM] (active) |
| CCN(Cc1ccccc1)C(=O)C1CCN(S(=O)(=O)c2ccc3cn[nH]c3c2)CC1 | 83.1% [at 30 µM] (active) |
| CCN(C(=O)C1CCN(S(=O)(=O)N(C)C)CC1)[C@H](C)c1ccccc1 | 29.1% |
| CCN(Cc1ccccc1)C(=O)C1CCN(S(=O)(=O)c2cccc(OC(F)F)c2)CC1 | 70.2% [at 30 µM] (active) |
